Measurements from paper PMC11006913.
Where a chain is given by its changes, count along the chain named.

How the values were obtained:
Assay in all cases: PBM; 200 nM protein, PBS
Settings in all cases: dsDNA, one strand shown
[1] = target: SHOX (Homo sapiens, UniProt O15266 103-189)
[2] = target: T1, VENTX (Homo sapiens, UniProt O95231 78-163, R121Q)
T1 sequence: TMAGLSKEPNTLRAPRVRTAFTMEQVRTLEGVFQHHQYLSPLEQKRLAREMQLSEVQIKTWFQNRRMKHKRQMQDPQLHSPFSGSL

[3] = target: T2, VENTX (Homo sapiens, UniProt O95231 78-163)
T2 sequence: T1 sequence with Q44R

[4] = target: T3, PAX4 (Homo sapiens, UniProt O43316 9-242, R200K)
T3 sequence: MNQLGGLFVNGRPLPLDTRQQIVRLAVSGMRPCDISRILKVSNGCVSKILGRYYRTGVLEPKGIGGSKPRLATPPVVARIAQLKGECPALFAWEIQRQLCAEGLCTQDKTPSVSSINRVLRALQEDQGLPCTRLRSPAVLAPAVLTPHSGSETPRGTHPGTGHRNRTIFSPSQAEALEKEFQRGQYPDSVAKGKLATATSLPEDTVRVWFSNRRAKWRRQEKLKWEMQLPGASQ

[5] = target: T4, VENTX (Homo sapiens, UniProt O95231 78-163, Y115F)
T4 sequence: T1 sequence with Y38F, Q44R

[6] = target: T5, PAX4 (Homo sapiens, UniProt O43316 9-242)
T5 sequence: T3 sequence with K192R

[7] = target: HESX1 (Homo sapiens, UniProt Q9UBX0 95-180)
HESX1 (Homo sapiens, UniProt Q9UBX0 95-180), sequence (Q9UBX0 95-180): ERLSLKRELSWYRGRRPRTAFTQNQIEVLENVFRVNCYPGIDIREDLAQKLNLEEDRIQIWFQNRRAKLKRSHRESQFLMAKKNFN

[8] = target: MSX2 (Homo sapiens, UniProt P35548 130-214, R199I)
MSX2 (Homo sapiens, UniProt P35548 130-214, R199I), sequence (P35548 130-214 R199I): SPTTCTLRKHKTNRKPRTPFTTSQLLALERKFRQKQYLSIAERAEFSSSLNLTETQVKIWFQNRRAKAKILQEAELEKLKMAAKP

[9] = target: T6, PAX4 (Homo sapiens, UniProt O43316 9-242, R200Q)
T6 sequence: T3 sequence with K192Q

[10] = target: SHOX (Homo sapiens, UniProt O15266 103-189, R173C)
SHOX (Homo sapiens, UniProt O15266 103-189, R173C), sequence (O15266 103-189 R173C): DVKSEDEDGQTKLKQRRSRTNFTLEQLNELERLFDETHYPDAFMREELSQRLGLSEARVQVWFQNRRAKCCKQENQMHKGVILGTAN

[11] = target: T7, PAX4 (Homo sapiens, UniProt O43316 9-242, F177V)
T7 sequence: T3 sequence with F169V, K192R

[12] = target: MSX2 (Homo sapiens, UniProt P35548 130-214)
MSX2 (Homo sapiens, UniProt P35548 130-214), sequence (P35548 130-214): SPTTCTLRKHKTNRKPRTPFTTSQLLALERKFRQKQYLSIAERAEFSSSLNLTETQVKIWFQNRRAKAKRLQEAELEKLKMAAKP

[13] = target: T8, PAX4 (Homo sapiens, UniProt O43316 9-242, F177Y)
T8 sequence: T3 sequence with F169Y, K192R

[14] = target: VAX1 (Homo sapiens, UniProt Q5SQQ9 86-172)
VAX1 (Homo sapiens, UniProt Q5SQQ9 86-172), sequence (Q5SQQ9 86-172): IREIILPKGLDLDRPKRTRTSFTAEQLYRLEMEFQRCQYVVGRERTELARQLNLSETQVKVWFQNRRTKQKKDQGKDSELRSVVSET

[15] = target: HESX1 (Homo sapiens, UniProt Q9UBX0 95-180, P111T)
HESX1 (Homo sapiens, UniProt Q9UBX0 95-180, P111T), sequence (Q9UBX0 95-180 P111T): as the sequence (Q9UBX0 95-180) above, with P17T counted along it

[16] = target: MSX2 (Homo sapiens, UniProt P35548 130-214, F161Y)
MSX2 (Homo sapiens, UniProt P35548 130-214, F161Y), sequence (P35548 130-214 F161Y): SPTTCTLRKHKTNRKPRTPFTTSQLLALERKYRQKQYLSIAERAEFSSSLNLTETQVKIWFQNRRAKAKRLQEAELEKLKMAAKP

[17] = target: HESX1 (Homo sapiens, UniProt Q9UBX0 95-180, F115L)
HESX1 (Homo sapiens, UniProt Q9UBX0 95-180, F115L), sequence (Q9UBX0 95-180 F115L): as the sequence (Q9UBX0 95-180) above, with F21L counted along it

[18] = target: VAX1 (Homo sapiens, UniProt Q5SQQ9 86-172, T142I)
VAX1 (Homo sapiens, UniProt Q5SQQ9 86-172, T142I), sequence (Q5SQQ9 86-172 T142I): as the sequence (Q5SQQ9 86-172) above, with T57I counted along it

[19] = target: T9, PAX4 (Homo sapiens, UniProt O43316 9-242, R227W)
T9 sequence: T3 sequence with K192R, R219W

[20] = target: VAX1 (Homo sapiens, UniProt Q5SQQ9 86-172, K157R)
VAX1 (Homo sapiens, UniProt Q5SQQ9 86-172, K157R), sequence (Q5SQQ9 86-172 K157R): as the sequence (Q5SQQ9 86-172) above, with K72R counted along it

SHOX (Homo sapiens, UniProt O15266 103-189), sequence (O15266 103-189): as the sequence (O15266 103-189 R173C) above, with C71R counted along it

| Sequence | binding signal [1] | binding signal [2] | binding signal [3] | binding signal [4] | binding signal [5] | binding signal [6] | binding signal [7] | binding signal [8] | binding signal [9] | binding signal [10] | binding signal [11] | binding signal [12] | binding signal [13] | binding signal [14] | binding signal [15] | binding signal [16] | binding signal [17] | binding signal [18] | binding signal [19] | binding signal [20] |
| --- | --- | --- | --- | --- | --- | --- | --- | --- | --- | --- | --- | --- | --- | --- | --- | --- | --- | --- | --- | --- |
| GTTAATTA | 13.1 upbm affinity estimate (log intensity, higher = more binding, comparable within an allelic series) | 12.5 upbm affinity estimate (log intensity, higher = more binding, comparable within an allelic series) | 13 upbm affinity estimate (log intensity, higher = more binding, comparable within an allelic series) | 12.1 upbm affinity estimate (log intensity, higher = more binding, comparable within an allelic series) | 12.3 upbm affinity estimate (log intensity, higher = more binding, comparable within an allelic series) | 12.7 upbm affinity estimate (log intensity, higher = more binding, comparable within an allelic series) | 13.6 upbm affinity estimate (log intensity, higher = more binding, comparable within an allelic series) | 13.1 upbm affinity estimate (log intensity, higher = more binding, comparable within an allelic series) | 12.5 upbm affinity estimate (log intensity, higher = more binding, comparable within an allelic series) | 10.7 upbm affinity estimate (log intensity, higher = more binding, comparable within an allelic series) | 10.9 upbm affinity estimate (log intensity, higher = more binding, comparable within an allelic series) | 14 upbm affinity estimate (log intensity, higher = more binding, comparable within an allelic series) | 11.4 upbm affinity estimate (log intensity, higher = more binding, comparable within an allelic series) | 13.8 upbm affinity estimate (log intensity, higher = more binding, comparable within an allelic series) | 12.3 upbm affinity estimate (log intensity, higher = more binding, comparable within an allelic series) | 13.6 upbm affinity estimate (log intensity, higher = more binding, comparable within an allelic series) | 8.41 upbm affinity estimate (log intensity, higher = more binding, comparable within an allelic series) | 13.9 upbm affinity estimate (log intensity, higher = more binding, comparable within an allelic series) | 11.3 upbm affinity estimate (log intensity, higher = more binding, comparable within an allelic series) | 13.9 upbm affinity estimate (log intensity, higher = more binding, comparable within an allelic series) |
| CTTAATTA | 13.2 upbm affinity estimate (log intensity, higher = more binding, comparable within an allelic series) | 12.5 upbm affinity estimate (log intensity, higher = more binding, comparable within an allelic series) | 12.9 upbm affinity estimate (log intensity, higher = more binding, comparable within an allelic series) | 12.1 upbm affinity estimate (log intensity, higher = more binding, comparable within an allelic series) | 12.3 upbm affinity estimate (log intensity, higher = more binding, comparable within an allelic series) | 12.7 upbm affinity estimate (log intensity, higher = more binding, comparable within an allelic series) | 13.4 upbm affinity estimate (log intensity, higher = more binding, comparable within an allelic series) | 13.1 upbm affinity estimate (log intensity, higher = more binding, comparable within an allelic series) | 12.6 upbm affinity estimate (log intensity, higher = more binding, comparable within an allelic series) | 10.8 upbm affinity estimate (log intensity, higher = more binding, comparable within an allelic series) | 11 upbm affinity estimate (log intensity, higher = more binding, comparable within an allelic series) | 14 upbm affinity estimate (log intensity, higher = more binding, comparable within an allelic series) | 11.5 upbm affinity estimate (log intensity, higher = more binding, comparable within an allelic series) | 13.8 upbm affinity estimate (log intensity, higher = more binding, comparable within an allelic series) | 12.3 upbm affinity estimate (log intensity, higher = more binding, comparable within an allelic series) | 13.6 upbm affinity estimate (log intensity, higher = more binding, comparable within an allelic series) | 8.38 upbm affinity estimate (log intensity, higher = more binding, comparable within an allelic series) | 13.9 upbm affinity estimate (log intensity, higher = more binding, comparable within an allelic series) | 11.3 upbm affinity estimate (log intensity, higher = more binding, comparable within an allelic series) | 13.8 upbm affinity estimate (log intensity, higher = more binding, comparable within an allelic series) |
